# Results published in PubChem BioAssay (NCATS).
# Several values for one entry are separate records, joined by “and”; a condition that tells them apart may be missing. Equal entries are not always repeated. Values without a mark were called inactive. Inconclusive results are not listed. Entries that show only a call come without a potency. Some compounds were tested as several samples or in several runs, with calls that do not always agree. Activity calls are given as the source filed them. Unless noted, calls come from the whole dose curve; as a rule, active = well fitted curve in the direction sought with a large enough effect; inconclusive = small, poorly fitted or top-dose-only effect, or another doubt; inactive = no such curve, though single readings can be large; an effect the other way counts as inactive or inconclusive.
# Assays:
# Hek293T = assay: Primary qHTS to identify gynecologic anti-cancer compounds using libraries of approved drugs and bioactive compounds (AID 1345084); conditions: Gynecologic cancer cell panel viability, ATPlite luminescence, 48 h, control line for the selectivity index; series mostly up to 57.5 µM; note: nearly all actives have a fitted effect of over 55% in size; note: potency is the fitted concentration of half-maximal effect
# Procedure, shortened: (§1)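 Luminescence from the ATPlite ATP-monitoring reagent indicates viable cell number; lower signal means cytotoxicity. Cells received compound 16 h after seeding and were exposed for 48 h across five concentrations.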
# JEG-3 = assay: as above; conditions: Gynecologic cancer cell panel viability, ATPlite luminescence, 48 h; series mostly up to 57.5 µM
# Procedure, shortened: as §1
# OV90 = assay: as above; conditions: Gynecologic cancer cell panel viability, ATPlite luminescence, 48 h; series mostly up to 57.5 µM
# Procedure, shortened: as §1
# PA-1 = assay: as above; conditions: Gynecologic cancer cell panel viability, ATPlite luminescence, 48 h; series mostly up to 57.5 µM
# Procedure, shortened: as §1
# SKOV3 = assay: as above; conditions: Gynecologic cancer cell panel viability, ATPlite luminescence, 48 h; series mostly up to 57.5 µM
# Procedure, shortened: as §1
# Tov-21-G = assay: as above; conditions: Gynecologic cancer cell panel viability, ATPlite luminescence, 48 h; series mostly up to 57.5 µM
# Procedure, shortened: as §1
# Tov112D = assay: as above; conditions: Gynecologic cancer cell panel viability, ATPlite luminescence, 48 h; series mostly up to 57.5 µM
# Procedure, shortened: as §1
# astro = assay: Drug repurposing screens with cells derived from glioblastoma tumor samples (AID 1345199); conditions: viability, ATP luminescence, 48 h; series mostly up to 45.9 µM; note: nearly all actives have a fitted effect of over 40% in size; note: potency is the fitted concentration of half-maximal effect
# Procedure, shortened: (§2)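 Four patient lines of CD133+ GBM neurospheres were screened at several concentrations; hits were retested in those lines plus three slower-growing GBM lines, using 48-hour treatment and ATP-based viability.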
# [1] = target: Nuclear receptor subfamily 1 group I member 2 (Rattus norvegicus) (UniProt Q9R1A7); assay: qHTS assay for small molecule activators of the rat pregnane X receptor (rPXR) signaling pathway (AID 651751; call rule not given here); conditions: rPXR reporter cells, luciferase (One-Glo), 24 h
# [2] = Drug repurposing screens with cells derived from glioblastoma tumor samples (AID 1345199); conditions: GBM patient neurospheres viability, ATP luminescence, 48 h; note: nearly all actives have a fitted effect of over 40% in size; note: potency is the fitted concentration of half-maximal effect
# Procedure, shortened: as §2
# [3] = qHTS assay for small molecule activators of the human pregnane X receptor (PXR) signaling pathway (AID 720659; call rule not given here)
# [4] = qHTS assay to identify inhibitors of the type 1 interferon - major histocompatibility complex class I in skeletal muscle: Counter screen cell viability and HiBit confirmation (AID 1347412); conditions: iHSKM muscle cells + IFN-b, HiBiT or CellTiter-Glo, 24 h; for activity change, negative = inhibition: at 45.9 µM (top of the series); note: potency is the fitted concentration of half-maximal effect; for all read-outs here: nearly all actives have a fitted effect of over 60% in size
# Procedure, shortened: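 CRISPR HLA-B*08:01-HiBit immortalized human myoblasts (C25cl48) stimulated with 4 ng/ml IFN-beta and compounds (12-point 1:3, top 46 uM final) for 24 h at 37 C. Duplicate plates read by HiBit lytic luminescence or CellTiter Glo ATP.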
# [5] = at 45.9 µM (top of the series), tumour line B
# [6] = at 45.9 µM (top of the series), tumour line D
# [7] = at 46 µM (top of the series), tumour line A
# [8] = at 46.1 µM (top of the series), tumour line C
# [9] = at 20 µM (top of the series), tumour line C
# [10] = at 21.2 µM (top of the series), tumour line B
# [11] = at 21.2 µM (top of the series), tumour line D
# [12] = at 21.3 µM (top of the series), tumour line A
# Nuclear receptor subfamily 1 group I member 2 (Rattus norvegicus), sequence (Q9R1A7 whole entry, looked up): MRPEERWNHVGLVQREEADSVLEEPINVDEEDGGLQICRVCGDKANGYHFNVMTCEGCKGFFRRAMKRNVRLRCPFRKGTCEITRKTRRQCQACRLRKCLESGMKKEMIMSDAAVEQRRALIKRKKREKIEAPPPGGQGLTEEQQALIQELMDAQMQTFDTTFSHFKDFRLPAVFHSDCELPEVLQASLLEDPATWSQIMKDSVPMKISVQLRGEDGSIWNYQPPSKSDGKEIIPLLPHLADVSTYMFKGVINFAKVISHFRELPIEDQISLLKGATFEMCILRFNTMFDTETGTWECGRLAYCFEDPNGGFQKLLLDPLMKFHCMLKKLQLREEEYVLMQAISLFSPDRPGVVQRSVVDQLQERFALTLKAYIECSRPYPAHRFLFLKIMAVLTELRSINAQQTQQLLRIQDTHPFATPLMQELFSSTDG
smiles,measurement,setting,value
CCCc1c(OCCCCc2nn[nH]n2)ccc(C(C)=O)c1O,Potency,Hek293T,inactive
same,Potency,JEG-3,inactive
same,Potency,OV90,inactive
same,Potency,PA-1,inactive
same,Potency,SKOV3,inactive
same,Potency,Tov-21-G,inactive
same,Potency,Tov112D,inactive
same,Potency,astro,25.1 µM (active)
same,max response,[1],-2.11%
O=C(O)c1ccccn1,Potency,Hek293T,inactive
same,Potency,JEG-3,inactive
same,Potency,OV90,inactive
same,Potency,PA-1,inactive
same,Potency,Tov-21-G,inactive
same,Potency,Tov112D,inactive
same,"activity, negative = cell killing",[2]; [5],-12%
same,"activity, negative = cell killing",[2]; [6],-3.68%
same,"activity, negative = cell killing",[2]; [7],-22.3%
same,"activity, negative = cell killing",[2]; [8],1.95%
same,Potency,astro,inactive
CN(N=O)C(=O)N[C@@H]1[C@@H](O)[C@H](O)[C@@H](CO)O[C@@H]1O,Potency,Hek293T,inactive
same,Potency,JEG-3,inactive
same,Potency,OV90,inactive
same,Potency,PA-1,inactive
same,Potency,Tov-21-G,inactive
same,Potency,Tov112D,inactive
same,"activity, negative = cell killing",[2]; [9],-1.98%
same,"activity, negative = cell killing",[2]; [10],-12%
same,"activity, negative = cell killing",[2]; [11],1.48%
same,"activity, negative = cell killing",[2]; [12],-15.9%
same,Potency,astro,inactive
CN1CCCCC1CCN1c2ccccc2Sc2ccc(S(C)=O)cc21 (stereo not drawn),Potency,Hek293T,inactive
same,Potency,JEG-3,inactive
same,Potency,OV90,inactive
same,Potency,PA-1,inactive
same,Potency,SKOV3,inactive
same,Potency,Tov-21-G,inactive
same,Potency,Tov112D,inactive
same,"activity, negative = cell killing",[2]; [5],-8.07%
same,"activity, negative = cell killing",[2]; [8],-16.7% and 11.5%
same,Potency,astro,inactive
NCCNCCNCCNCCN,"activity change, negative = cytotoxicity",Hek293T,-2.17% [at 11.6 µM]
same,"activity change, negative = cytotoxicity",JEG-3,-3.13% [at 11.6 µM]
same,"activity change, negative = cytotoxicity",OV90,8.86% [at 11.6 µM]
same,"activity change, negative = cytotoxicity",PA-1,20.4% [at 11.6 µM]
same,"activity change, negative = cytotoxicity",SKOV3,0% [at 11.6 µM]
same,"activity change, negative = cytotoxicity",Tov-21-G,-0.438% [at 11.6 µM]
same,"activity change, negative = cytotoxicity",Tov112D,0.19% [at 11.6 µM]
same,"activity, negative = cell killing",[2]; [5],-23.1%
same,"activity, negative = cell killing",[2]; [6],-12.1%
same,"activity, negative = cell killing",[2]; [8],1.79%
same,Potency,astro,inactive
same,max response,[1],-1.57% and 1.12%
same,outcome,[3],inactive
CC(C(O)c1ccc(O)cc1)N1CCC(Cc2ccccc2)CC1 (stereo not drawn),Potency,Hek293T,inactive
same,Potency,JEG-3,inactive
same,Potency,PA-1,inactive
same,Potency,SKOV3,inactive
same,Potency,Tov-21-G,inactive
same,Potency,Tov112D,inactive
same,"activity, negative = cell killing",[2]; [8],-15.9%
same,Potency,[2]; tumour line A,2.82 µM (active)
same,Potency,[2]; tumour line B,35.5 µM (active)
same,Potency,[2]; tumour line D,12.6 µM (active)
same,Potency,astro,inactive
CC(=O)O[C@@]12CO[C@@H]1C[C@H](O)[C@@]1(C)C(=O)[C@H](O)C3=C(C)[C@@H](OC(=O)[C@H](O)[C@@H](NC(=O)OC(C)(C)C)c4ccccc4)C[C@@](O)([C@@H](OC(=O)c4ccccc4)[C@H]21)C3(C)C,Potency,Hek293T,inactive
same,Potency,JEG-3,inactive
same,Potency,OV90,inactive
same,Potency,Tov112D,inactive
same,"activity, negative = cell killing",[2]; [5],-12.5% and -11.2%
same,"activity, negative = cell killing",[2]; [6],-11.2% and -24.9%
same,Potency,[2]; tumour line A,10 µM (active)
same,"activity change, negative = inhibition",[4]; HiBiT,-20.7%
same,"activity change, negative = inhibition",[4]; Viability,-25.4%
CCOC(=O)c1ccc(O)cc1,Potency,Hek293T,inactive
same,Potency,JEG-3,inactive
same,Potency,OV90,inactive
same,Potency,PA-1,inactive
same,Potency,Tov-21-G,inactive
same,Potency,Tov112D,inactive
same,"activity, negative = cell killing",[2]; [5],-7.74%
same,"activity, negative = cell killing",[2]; [6],6.74%
same,"activity, negative = cell killing",[2]; [8],-0.513%
same,Potency,astro,inactive
same,max response,[1],1.86%
same,outcome,[3],inactive
COCCOC(=O)C1=C(C)NC(C)=C(C(=O)OC/C=C/c2ccccc2)C1c1cccc([N+](=O)[O-])c1 (stereo not drawn),Potency,JEG-3,inactive
same,Potency,OV90,inactive
same,Potency,Tov-21-G,inactive
same,Potency,Tov112D,inactive
same,"activity, negative = cell killing",[2]; [5],2.48%
same,Potency,[2]; tumour line A,3.55 µM (active)
same,Potency,[2]; tumour line C,18.4 µM (active)
same,Potency,[2]; tumour line D,12.6 µM (active)
CC[C@H]1CN2CCc3cc(OC)c(OC)cc3[C@@H]2C[C@@H]1C[C@H]1NCCc2cc(OC)c(OC)cc21,Potency,Hek293T,0.282 µM (active)
same,Potency,JEG-3,11.2 µM (active)
same,Potency,Tov-21-G,3.55 µM (active)
same,Potency,Tov112D,0.355 µM (active)
same,Potency,[4]; HiBiT,0.787 µM (active)
same,"activity change, negative = inhibition",[4]; Viability,-15.7%
Nc1cc(=O)[nH]c(N)n1,Potency,Hek293T,inactive
same,Potency,JEG-3,inactive
same,Potency,OV90,inactive
same,Potency,SKOV3,inactive
same,Potency,Tov-21-G,inactive
same,Potency,Tov112D,inactive
same,"activity, negative = cell killing",[2]; [5],1%
same,"activity, negative = cell killing",[2]; [6],-2.29%
same,"activity, negative = cell killing",[2]; [7],-24.4%
same,"activity, negative = cell killing",[2]; [8],6.18%
same,Potency,astro,inactive
CC1(C)CO[C@@H](CC(=O)O)CN1,Potency,JEG-3,inactive
same,Potency,OV90,inactive
same,Potency,PA-1,inactive
same,Potency,SKOV3,inactive
same,Potency,Tov-21-G,inactive
same,Potency,Tov112D,inactive
same,"activity, negative = cell killing",[2]; [5],-8.88%
same,"activity, negative = cell killing",[2]; [6],-5.5%
same,"activity, negative = cell killing",[2]; [7],-28.2%
same,"activity, negative = cell killing",[2]; [8],-15.1%
same,Potency,astro,inactive
NS(=O)(=O)c1cc2c(cc1C(F)(F)F)NC(Cc1ccccc1)NS2(=O)=O (stereo not drawn),Potency,Hek293T,inactive
same,Potency,JEG-3,inactive
same,Potency,PA-1,inactive
same,Potency,SKOV3,inactive
same,Potency,Tov-21-G,inactive
same,Potency,Tov112D,inactive
same,"activity, negative = cell killing",[2]; [9],-4.97%
same,"activity, negative = cell killing",[2]; [10],-2.05%
same,"activity, negative = cell killing",[2]; [11],-0.808%
same,"activity, negative = cell killing",[2]; [12],-15.9%
same,Potency,astro,inactive
CN1CCN(C2Cc3ccccc3Sc3ccc(Cl)cc32)CC1 (stereo not drawn),Potency,Hek293T,inactive
same,Potency,JEG-3,inactive
same,Potency,PA-1,inactive
same,Potency,Tov-21-G,inactive
same,Potency,Tov112D,inactive
same,Potency,astro,22.4 µM (active)
Cc1ccc(C(C)C)cc2c(C)ccc1-2,Potency,Hek293T,inactive
same,Potency,JEG-3,inactive
same,Potency,OV90,inactive
same,Potency,PA-1,inactive
same,Potency,Tov-21-G,inactive
same,Potency,Tov112D,inactive
same,"activity, negative = cell killing",[2]; [5],-9%
same,"activity, negative = cell killing",[2]; [6],5.15%
same,"activity, negative = cell killing",[2]; [8],-3.49%
same,Potency,astro,inactive
Oc1cn2c(n1)Nc1ccc(Cl)c(Cl)c1C2,Potency,JEG-3,inactive
same,Potency,OV90,inactive
same,Potency,PA-1,0.355 µM (active)
same,Potency,SKOV3,inactive
same,Potency,Tov-21-G,inactive
same,Potency,Tov112D,inactive
same,"activity, negative = cell killing",[2]; [6],-7.52%
same,"activity, negative = cell killing",[2]; [8],-8.47% and 1.08%
same,Potency,astro,inactive
C[C@H]1O[C@H](O[C@H]2[C@H](O)[C@@H](O)[C@@H](O[C@H]3[C@H](O)[C@@H](O)[C@H](O)O[C@@H]3CO)O[C@@H]2CO)[C@H](O)[C@@H](O)[C@@H]1N[C@H]1C=C(CO)[C@@H](O)[C@H](O)[C@H]1O,Potency,Hek293T,inactive
same,Potency,JEG-3,inactive
same,Potency,OV90,inactive
same,Potency,PA-1,inactive
same,Potency,Tov-21-G,inactive
same,Potency,Tov112D,inactive
same,"activity, negative = cell killing",[2]; [5],-6.62%
same,"activity, negative = cell killing",[2]; [6],5.79%
same,"activity, negative = cell killing",[2]; [8],-10.2%
same,Potency,astro,inactive
